Screening results: PubChem BioAssay, The Scripps Research Institute Molecular Screening Center
DAX1 inh – blocks DAX1 repression of SF-1 activated StAR promoter. HEK293T StAR-luciferase reporter, SF-1/DAX-1 repression relief. inhibition, % at 6.8 µM. 1.1% of 370,000 active. AID 652010;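 active = inhibition above the mean over all tested compounds plus 3 SD, cut at about 3.6% in these data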;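 also: 0% = DAX-1 cells with DMSO and 100% = cells lacking DAX-1 with DMSO; higher inhibition means more luminescence from relief of DAX-1 repression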
hgDAF-12 ag – hgDAF-12 agonism, primary luciferase screen; HEK293 GAL4-hgDAF12 UAS-luciferase reporter, agonist luminescence; normalized to butyrate control; activation, % at 6.8 µM; 1.8% of 370,000 active;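 active = activation above a cutoff set at the mean of all screened compounds plus 3 SD, cut at about 10% in these data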;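 also: 0% = DMSO wells and 100% = sodium butyrate wells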
ssDAF-12 act – S. stercoralis DAF-12 activation, primary screen. HEK293 ssDAF-12/GRIP1 lit1-tk-luc reporter, luminescence; % of 3 µM dafachronic acid response. activation, % at 6.8 µM. 1% of 370,000 active;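 active = activation above the mean over all tested compounds plus 3 SD, cut at about 0.9% in these data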;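 also: 0% = DMSO-only wells and 100% = 3 µM delta7-dafachronic acid wells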
SMARCA2 act – increases SMARCA2 function in MMTV reporter cells | 1% of 370,000 active | MG213 cells, MMTV-luciferase reporter, dexamethasone, overnight | activation, % at 9.1 µM; in the data active = activation above about 7.8%;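 also: 0% = vehicle wells and 100% = reference activator wells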
hcDAF-12 act – activators of H. contortus DAF-12 nuclear receptor | AID 652067 | activation, % at 6.8 µM | 1.4% of 370,000 active | HEK293 hcDAF-12 lit1-tk-luc reporter, luminescence; 0% DMSO, 100% Δ7-dafachronic acid;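 active = activation above the mean of all tested compounds plus 3 SD, cut at about 5.5% in these data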;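 also: 100% = response to 3 µM Δ7-dafachronic acid high control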
SMARCA2 conf – SMARCA2 activation, confirmation screen. activation, % at 9.1 µM. MG213 cells, MMTV-luciferase with dexamethasone, luminescence, overnight; MG213 cells expressing E1A, Rb sequestered; DMSO wells 0%, reference activator 100%. shares compounds with SMARCA2 act. 30% of 3,500 active;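 active = activation above its plate's cutoff, the mean activation of tested wells plus 3 SD, cut at about 7.9% in these data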
VP16 Luc act – GAL4-VP16 reporter activation counter-screen; HEK293 GAL4-VP16 pG5luc reporter, luciferase luminescence; scaled: DMSO wells 0%, SAHA wells 100%; activation, % at 9.1 µM; 41% of 3,500 active; shares compounds with SMARCA2 act;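 active = activation above the solvent-only control well mean plus 3 SD, averaged across control plates, cut at about 5.2% in these data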
Numbers without * were called inactive; / = not tested or not shown. Only some compounds are listed: those with a hit (about 4.2% of all), similar ones and a draw of the others.

SMILES	DAX1 inh	hgDAF-12 ag	ssDAF-12 act	SMARCA2 act	hcDAF-12 act	SMARCA2 conf	VP16 Luc act
Cc1ccc(-c2ccnc3c(Cl)c(C)nn23)cc1	0.5	-1.1	-1.1	-2.3	0.9	/	/
COc1ccc(C(=O)NCc2ccncc2)cc1OC	-0.1	-3.9	-1.7	1.5	-0.4	/	/
CC(C)(C)NC(=O)C(c1cccnc1)N(C(=O)c1cccs1)c1ccc(C(C)(C)C)cc1 (stereo unspecified)	/	0.9	-1.4	/	1.0	/	/
O=C(NCc1ccccc1)C1C(c2ccc3c(c2)OCO3)=Nc2ccccc2N1C(=O)c1cccc2ccccc12 (stereo unspecified)	-0.4	0.7	-1.3	-3.7	-2.7	/	/
CN(C)CCNC(=O)c1cccc2nc3c(ccc4ccccc43)nc12	-7.3	-5.0	-0.5	18.7*	2.8	31.5*	3.9
COc1ccc(NC(=O)O/N=C/c2ccccc2Cl)cc1	-0.1	1.4	-0.7	10.4*	-0.1	3.7	2.9
CC(C)N1CCC(N2CCN(Cc3ccc(-c4ccc(Cl)cc4)o3)CC2CCO)CC1 (stereo unspecified)	0.7	4.3	-0.4	9.9*	-0.3	7.4	1.2
Cc1occc1-c1nnc(SCC(=O)N[C@@H]2CCc3ccccc32)n1-c1ccccc1	-0.3	-0.2	-1.0	-6.1	-0.2	/	/
COc1ccccc1NC(=O)CSc1nncn1-c1cccnc1	0.0	0.3	-1.3	12.8*	-0.8	0.1	0.2
O=C1CC(c2cc(-c3ccccc3)no2)C1	1.6	10.0	-0.6	9.7*	5.2	2.7	7.5*
COC(=O)C1=C(C)N(Cc2ccccc2C(F)(F)F)C(=NCc2ccccc2)NC1c1ccc(F)cc1 (stereo unspecified)	-0.1	1.9	-0.9	0.4	-0.1	/	/
CCN1CCC(=NNC(=O)c2ccco2)CC1	1.6	8.6	0.0	13.8*	2.3	-1.5	-0.6
CCc1nnc(N/N=C\c2ccc(OC(C)=O)c(OC)c2)n1N	-1.1	-6.3	-1.1	8.6*	0.6	-1.6	1.6
O=C(/C=C\c1ccc(-c2ccccc2)o1)c1ccccc1	0.6	0.6	-0.6	8.2*	0.7	16.1*	8.1*
O=C(NCc1ccccn1)c1nnc(Cc2ccc(Cl)cc2)o1	2.0	-1.4	-0.7	9.6*	-1.9	1.3	0.7
Cc1ccc2c(N)c(C#N)sc2n1	0.0	3.1	-0.3	1.5	0.2	/	/
O=C(N/N=C/c1c[nH]c2ccccc12)c1ccccc1Cl	0.3	5.1	0.4	4.7	4.5	/	/
COc1ccc(Cc2c(-c3ccc(F)cc3)nc3ccc(C)cn23)c(C)c1	1.9	8.9	0.2	9.6*	3.7	2.0	6.4*
CC(=O)N1C[C@H]2CON(C)[C@H]2C[C@H]1c1ccccc1-c1ccccc1	-0.1	-2.7	-0.8	3.8	0.1	/	/
Cc1ccc(NC(=S)NCc2cccs2)c(C)c1	-0.7	-2.6	-1.4	10.2*	-1.1	-1.7	1.4
CN1CCCC1CCNc1ccc2sc3ccccc3c(=O)c2c1 (stereo unspecified)	2.1	4.9	-0.5	10.8*	1.6	14.3*	7.5*
O=C(CCc1ccccc1)Nc1ccc2c(c1)OCCO2	2.4	11.8*	0.3	8.2*	3.4	10.5*	11.2*
C[C@H]1CN([C@@H](C)CO)C(=O)CCCn2cc(nn2)CO[C@@H]1CN(C)S(=O)(=O)c1ccc(C#N)cc1	0.0	-0.4	-1.4	6.3	2.1	/	/
COc1cc(/C=C/c2ccc3cccc(O)c3n2)cc(Br)c1OC	0.5	11.5*	-0.2	8.4*	0.5	-13.4	34.1*
Nc1[nH]c(C(=O)c2ccccc2)c(-c2ccc(Cl)cc2)c1C(=O)NCCC1=CCCCC1	/	-1.8	-1.2	/	-0.1	/	/
SMILES	DAX1 inh	hgDAF-12 ag	ssDAF-12 act	SMARCA2 act	hcDAF-12 act	SMARCA2 conf	VP16 Luc act
CCOc1ccccc1N1CCN(C(=S)NCc2ccco2)CC1	0.1	-2.2	-1.5	8.1*	-1.1	1.3	0.3
COc1cc(/C=C2\Oc3cc(O)ccc3C2=O)ccc1O	4.3*	9.4	-0.9	10.2*	1.9	17.5*	10.4*
COc1cc2c(cc1OC)C(c1cc3ccc(C)cc3[nH]c1=O)N(C(=O)c1ccco1)CC2 (stereo unspecified)	0.3	0.3	-0.9	11.1*	-1.4	0.4	1.3
CCCC[C@@H]1CC2=C(C(=O)OC(C)(C)O2)[C@@H](c2ccc(F)cc2)O1	-0.9	1.2	-1.0	4.8	-1.1	/	/
Cn1c(CN2CCOCC2)nnc1SCC(=O)NCCc1ccccc1	0.2	1.2	-0.2	8.2*	-1.8	1.7	-0.1
COC(=O)c1cc2c(c3c4cc(C#N)ccc4n(S(=O)(=O)c4ccc(C)cc4)c13)C(=O)N(C)C2	-0.7	1.0	0.2	-4.3	0.8	/	/
O=S1(=O)C=CCN1Cc1cn(Cc2ccc(C(F)(F)F)cc2)nn1	-0.2	1.1	-1.1	-3.5	-2.2	/	/
COc1cc(Cl)c(CNC[C@H]2O[C@@H](n3ccc(=O)[nH]c3=O)[C@H](O)[C@@H]2O)c(Cl)c1O	0.0	1.4	-1.6	10.2*	-0.1	-0.4	0.7
C[C@H]1CN(c2ccc(N3CCNC[C@@H]3C)cc2C#N)CCN1Cc1ccccc1	-1.3	2.6	-0.4	10.7*	-0.5	-2.0	-0.1
CCN1Cc2nnn(CC3CCCCC3)c2-c2ccccc2S1(=O)=O	-1.6	-1.6	-1.9	-1.3	-1.5	/	/
COc1ccc(/C=N/Nc2ncc(-c3ccccc3)cn2)c(OC)c1	-0.2	-1.0	-1.5	-0.7	-2.2	/	/
CCOC(=O)c1c(NC(=O)CN2CCN(c3ccc(Cl)cc3)CC2)sc(C)c1C	-0.6	2.3	-1.1	0.0	-0.5	/	/
O=C(NC(=S)Nc1ccc(Br)cn1)c1cccnc1	0.0	1.0	-1.4	8.3*	4.9	9.8*	0.4
C/C(=N\NC1=NCCN1)c1ccc(Cl)cc1	0.2	0.1	-1.1	-2.6	0.1	/	/
COc1ccc(Cc2c(-c3ccc(C)cc3)nc3c4ccccc4ccn23)c(C)c1	2.0	3.4	0.0	-2.4	2.7	/	/
C/C(=N\NC(=O)c1ccc(F)cc1)c1cccc(NC(=O)c2cccc(F)c2)c1	0.5	2.9	-0.9	2.0	2.9	/	/
